USP17 inh: inhibitors of human USP17 deubiquitinase; AID 1645855; purified USP17, Ub-rhodamine cleavage fluorescence, 3 h; 47,000 compounds, 6.5% hits; inhibition, % at 50 µM
USP8 block: blocks human USP8 ubiquitin-rhodamine cleavage. inhibition, % at 20 µM. purified USP8, Ub-rhodamine cleavage fluorescence, 30 min. 47,000 compounds, 4.2% hits. AID 1645853
USP30 block: inhibitors of human USP30 deubiquitinase; inhibition, % at 25 µM; AID 1645860; purified USP30, Ub-rhodamine cleavage fluorescence; 47,000 compounds, 5.3% hits; Q70CQ3
USP10 inh: blocks human USP10 ubiquitin-rhodamine cleavage; Q14694; purified USP10, Ub-rhodamine fluorescence, 60 min; inhibition, % at 20 µM; 47,000 compounds, 1.1% hits; AID 1645856
USP28 inh: inhibitors of human USP28 deubiquitinase; Q96RU2; purified USP28, Ub-rhodamine cleavage fluorescence, 30 min; inhibition, % at 25 µM; 47,000 compounds, 3% hits
* = called active by the depositor; x = not tested or not shown. In the library only some 14% were active in any assay of this set; here they are far more common. Rule as the data show it: active = inhibition above about 30%; inactive = the rest.

SMILES	USP17 inh	USP8 block	USP30 block	USP10 inh	USP28 inh
O=C1CC(C(=O)Nc2ccccc2F)n2nc(-c3ccccc3)cc2N1 (centres undefined)	78*	39*	15	16	56*
Cc1ccc2nc(N3C(=O)c4oc5ccccc5c(=O)c4C3c3ccco3)sc2c1 (centres undefined)	-9	12	-49	10	4
Cc1cccc(-c2nnc(C(C)N3CCN(S(=O)(=O)N4CCCCCC4)CC3)o2)c1 (centres undefined)	-3	1	-8	-4	-12
O=C(Cc1cccs1)Nc1nnc(SCc2ccc([N+](=O)[O-])cc2)s1	-4	0	-176	24	10
COc1cccc(CC(=O)Nc2cnc(-c3ccc(Cl)cc3)nc2)c1	37*	79*	2	6	9
O=C(O)c1cccc(NC(=O)c2ccc(=O)n(Cc3ccccc3)n2)c1	1	-6	x	-4	x
O=C(COC(=O)c1ccc2c(c1)OCCO2)NC1CCCC1	-18	1	7	1	-13
CC(C)C(=O)N1CCc2cc(-c3csc(NC(=O)CN4CCc5ccccc5C4)n3)ccc21	23	50*	-106	-5	-27
Cn1c(NC(=O)c2ccco2)c(-c2cccs2)c(=O)c2ccccc21	10	34*	-185	-6	-19
COc1ccc(C)cc1NC(=O)/C=C/c1ccc(F)cc1	0	3	-2	3	-10
Cc1cccc(-c2nc(NC(=O)COc3ccc(F)cc3)no2)c1	71*	83*	68*	15	61*
Cc1cc(C)c(S(=O)(=O)Nc2cc(C(=O)O)ccc2N2CCN(C)CC2)c(C)c1	9	77*	-24	-2	-2
Cc1ccc(-c2nc3n(c2CNC(=O)c2cccnc2)CCS3)cc1	-7	2	-2	0	-7
O=C1CC(c2noc(-c3ccccn3)n2)CN1c1ccc(F)cc1 (centres undefined)	-8	0	4	1	-8
COc1ccc(CC(=O)N2CCN(c3ccc(-n4cccn4)nn3)CC2)cc1	11	22	34*	23	26
Cc1ccc(CNC(=O)CCCCCn2c(=O)c3sccc3n(CC(=O)c3ccc(Cl)cc3)c2=O)cc1	-3	8	-36	-4	3
CO/C1=C\C(C)=C/[C@@H](C)[C@@H](O)[C@@H](C)C/C(C)=C/C=C/[C@H](OC)[C@@H]([C@@H](C)[C@@H](O)[C@H](C)[C@@]2(O)C[C@@H](OC(=O)/C=C/C(N)=O)[C@H](C)[C@@H](C(C)C)O2)OC1=O	56*	3	-2	28	23
O=C(Nc1cc(F)c2nc(N3CCCC3)ccc2c1)c1ccco1	56*	70*	-138	-5	0
CCC(=O)Nc1ccc2c(c1)CCCN2C(=O)c1cccs1	-18	3	0	3	-3
CC(C)OCCCn1c(=O)c2ccccc2n2c(CCC(=O)NCCc3c[nH]c4ccccc34)nnc12	37*	19	28	-1	18
CC1CC(=O)Nc2cc(S(=O)(=O)Nc3cccc(F)c3)ccc2S1 (centres undefined)	12	12	31*	11	14
C=C1CCC[C@]2(C)C[C@H]3OC(=O)[C@H](CNCCc4ccccc4OC)C3CC12 (some centres undefined)	7	3	47*	6	11
Cc1cc(=O)n(CC(=O)NCc2ccc(F)cc2F)c(N2CCCCC2)n1	8	24	16	0	10
CCOc1ncccc1CNC(=O)c1ccc2nc[nH]c2c1	6	5	0	1	-2
Cc1cc(OCC(=O)Nc2ccccc2C#N)nc(-c2ccc(F)cc2)n1	36*	-15	-25	-10	-6
SMILES	USP17 inh	USP8 block	USP30 block	USP10 inh	USP28 inh
Cc1cccc(C(=O)N2CCN(S(=O)(=O)c3c(C)nn(C)c3C)CC2)c1	9	24	19	-2	12
O=C(Nc1nc2c(Cl)c(Cl)ccc2s1)c1ccncc1	8	21	-14	-2	11
CCCCC(=O)Nc1cc(=O)[nH]c2nc(Cc3ccccc3)nn12	5	1	0	4	-3
Cc1nnc(SCC(=O)Nc2ccc3[nH]c(=O)[nH]c3c2)n1-c1ccccc1	34*	-33	-13	-7	2
CC(C)(C)c1ccc(-c2nc3[nH]c(=O)cc(NC(=O)c4ccco4)n3n2)cc1	x	43*	15	15	26
CCN(CC)c1nc(F)c2c(c1F)S(=O)(=O)CCN2Cc1ccccc1	64*	95*	24	-9	16
CNC(=O)CN1CCC2(C/C=C/Cc3ccccc3OCC(=O)NCCNC2=O)CC1	4	7	14	0	10
Cc1ccc(NC(=O)Nc2ccccc2OCc2cc(=O)n3cc(C)ccc3n2)cc1	4	32*	-3	17	18
COc1ccc(CCN2C[C@@]34CNC[C@@H](C[C@@H]3S2(=O)=O)O4)cc1	-35	3	0	0	5
COCCNC(=O)C1CCN(S(=O)(=O)c2ccc3c(c2)CCCC3)CC1	-14	-9	-2	0	-9
COc1ccccc1NC(=O)CN1C(=O)c2cccnc2Sc2ccccc21	-2	0	-31	-4	-2
O=C(NC1CCCCC1)C(c1ccc(F)cc1)N(C(=O)C1COc2ccccc2O1)c1ccc2c(c1)OCO2 (centres undefined)	-8	41*	-31	14	0
CC1Cc2ccccc2N1S(=O)(=O)c1cccc(C(=O)OCC(=O)Nc2ccc3c(c2)OCO3)c1 (centres undefined)	-3	37*	-57	8	8
O=C1COC2(CCN(C(=O)N3CCCC3)CC2)CN1Cc1ccccc1	-24	-205	34*	3	24
COc1ccc(S(=O)(=O)N2CCc3nc4ccccc4n3CC2)cc1	57*	-97	54*	2	-11
CC/C(C)=C1\OC(=O)C(C)C(O)C(Cc2cccnc2)NC(=O)C(NC(=O)c2ncccc2O)C(C)OC1=O (centres undefined)	-59	3	2	2	-20
CCc1nnc(CN2CCC(C3CCCCCN3S(=O)(=O)c3ccccc3)CC2)o1 (centres undefined)	-11	-10	-16	-4	-9
COc1ccc(NS(=O)(=O)c2cc(OC)ccc2NC(=O)c2cc3c(s2)CCC3)cc1	31*	-1	-17	-3	0
NC(=O)C1CCN(C(=O)c2nnn(-c3ccccc3)n2)CC1	16	16	34*	0	14
COc1ccc(Br)cc1CNC(=O)C1CCCN(c2nnc(N3CCCC3=O)s2)C1 (centres undefined)	40*	-11	-29	-2	-6
CNS(=O)(=O)c1ccc(Nc2ccc3c(c2)OCO3)c([N+](=O)[O-])c1	21	-31	-15	0	1
O=C(Cc1ccc(Cl)cc1)N1CCC2(CN(Cc3ccccc3Cl)C2)C1	-7	-14	1	0	0
c1ccc2c(c1)ccc1nnc(-c3ccc4c(c3)OCO4)n12	37*	-235	58*	0	61*
COc1cccc(NC(=O)C2CCC(CNS(=O)(=O)c3ccc4c(c3)C(C)(C)C(=O)N4C)CC2)c1 (centres undefined)	0	-8	0	3	76*
O=S(=O)(NCc1ccc2[nH]c3c(c2c1)CCCC3)c1ccccc1	-21	34*	-404	-8	-101
Cc1c(O)c(O)c(O)c(C=O)c1C=O	62*	4	70*	-13	68*
